Reference: PubChem BioAssay (NCI)
Compounds without any hit were thinned out: in the full panel of roughly 83,000, 20% have a hit.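 Growth was measured after 48 h exposure to one concentration of compound in 96-well plates. Values under 10 count as active.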 Values without a mark were called inactive. Activity calls are given as the source filed them.

Each compound was assayed on OVCAR-3 ovarian (assay: NCI-60 one-dose screen, 48 h (100 = growth as untreated, 0 = no growth, -100 = all killed)). Conditions: 10 µM unless noted.

Row | SMILES | growth
1 | O=C1CN(Cc2ccc(C(=O)NO)cc2)C(=O)[C@@H](Cc2ccccc2)N1 | 109%
2 | COc1ncc(-c2ccc3nccc(C#CCCCCC(=O)NO)c3c2)cc1NS(=O)(=O)c1ccc(F)cc1F | -31.6% (active)
3 | CCCCCN(CCCCC)CCCCCCCCN1CCCc2ccccc21 | 72.1%
4 | CC1Cc2c(Cl)ncnc2N(C)c2ccc(O)cc21 (centres undefined) | 50.8%
5 | Cc1ccc2c(n1)C(=O)C(Cl)=C(Nc1ccc(N3CCN(C)CC3)cc1)C2=O | -100% (active)
6 | CCOc1cc(/C=N\NC(=O)N/N=C/c2ccc(O)c(OCC)c2)ccc1O | -34.7% (active)
7 | C1=C[C@H]2O[C@@H]1c1ccc3[nH]ccc3c12 | 110%
8 | CC1(C)CC[C@]2(C(=O)O)CC[C@]3(C)[C@H](CC[C@@H]4[C@@]5(C)CCC(=O)C(C)(C)[C@@H]5CC[C@]43C)[C@H]2[C@H]1OC(=O)C(F)(F)F | -67.4% [100 µM] (active)
9 | [2H]C1([2H])CCN(C(=O)C2CC2)c2cc(NS(=O)(=O)c3ccc(-c4cccc(C(N)=O)c4)cc3)ccc21 | 12.4%
10 | CCOC(=O)c1sc2nc(-c3cc(OC)c(OC)c(OC)c3)nc(N3CCOCC3)c2c1C | 15.5%
11 | O=C(CCN1CCCCC1)c1ccc(Cl)cc1 | 106%
12 | O=C1CC(C(F)(F)F)Cc2nc3ccc(Br)cc3cc21 (centres undefined) | 94.2%
13 | NC(=O)c1cccc(-c2ccc(S(=O)(=O)Nc3ccc4c(c3)N(C(=O)C3CC3)CCC4)cc2)c1 | 15.8%
14 | CCOC(=O)CCC[P+](c1ccccc1)(c1ccccc1)c1ccccc1 | 45.9%
